PubChem BioAssay (NCI)
About 79,000 compounds went through this panel and 15% of them were active in at least one assay; those are over-represented in the sample as a whole. Active and inactive are the calls of the source. Rule as the data show it: active = growth inhibition above about 70%; inactive = the rest.

Key:
[1] = NCI Yeast Anticancer Drug Screen. Data for the rad50 strain (AID 155);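 also: 0% = growth of vehicle-only cultures of the same strain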; conditions: S. cerevisiae rad50 strain growth inhibition; at 50.0 µM; hits give high values
Method in brief: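 Vehicle-treated cultures provide the reference for the growth inhibition reported for compound-exposed, repair-deficient yeast.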

[2] = NCI Yeast Anticancer Drug Screen. Data for the mec2-1 strain (AID 157); conditions: S. cerevisiae mec2-1 strain, at 50.0 µM, hits give high values
Method in brief: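 Growth inhibition is read against vehicle-treated controls after compound exposure of the mec2-1 yeast strain, which is defective in DNA damage repair or cell cycle control.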

[3] = NCI Yeast Anticancer Drug Screen. Data for the sgs1 mgt1 strain (AID 161);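 also: 0% = growth of cultures given vehicle only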; conditions: S. cerevisiae sgs1 mgt1 strain, at 50.0 µM, hits give high values
Method in brief: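 Percent growth inhibition was derived by comparing compound-exposed mutant yeast with vehicle-exposed cultures. The strain carries alterations in DNA damage repair.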

[4] = NCI Yeast Anticancer Drug Screen. Data for the cln2 rad14 strain (AID 165);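 also: 0% = growth equal to vehicle treated cultures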; conditions: S. cerevisiae cln2 rad14 strain, at 50.0 µM, hits give high values
Method in brief: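 Growth inhibition, relative to vehicle-treated controls, is the read-out. The test organism is a yeast strain with defined genetic alterations, cln2 rad14.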

[5] = NCI Yeast Anticancer Drug Screen. Data for the bub3 strain (AID 167); conditions: S. cerevisiae bub3 mutant strain, at 50.0 µM, hits give high values
Method in brief: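 Mutant yeast screening strain plus compound; vehicle-treated cultures serve as the 0% inhibition reference.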

[6] = NCI Yeast Anticancer Drug Screen. Data for the mlh1 rad18 strain (AID 175); conditions: S. cerevisiae mlh1 rad18 strain growth inhibition; at 50.0 µM; hits give high values
Method in brief: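 Cells of a genetically altered yeast strain, deficient in DNA damage repair, were treated with compound. Their growth was then compared with that of vehicle-treated cultures to give inhibition.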

Measured: growth inhibition

CSc1nc(=O)cnn1C
inactive: [1] -22.3% | [2] -8.6% | [3] -15.6% | [4] -0.5% | [5] -49.2% | [6] -5.35%

CC(C)C1=CC23CCC4C(C)(C(=O)O)CCCC4(C)C2CC1C1C(=O)N(CCCN(C)C)C(=O)C13 (stereo unspecified)
active: [1] 98.8% | [2] 99% | [3] 99% | [4] 98.2% | [5] 98% | [6] 98.6%

COC(=O)CC(=O)c1cccc([N+](=O)[O-])c1
inactive: [1] 8.95% | [2] -22.1% | [3] -3.15% | [4] 16.5% | [5] -26.8% | [6] 0.15%

OCc1ccc(O)c(CO)n1
inactive: [1] -8.85% | [2] -26.3% | [3] -3.35% | [4] 5.4% | [5] -20.6% | [6] 7.55%

CCOC(=O)c1c(C(=O)OCC)c(C)n(/N=N/n2c(C)c(C(=O)OCC)c(C(=O)OCC)c2C)c1C
inactive: [1] 29.3% | [2] 9.75% | [3] 23.6% | [4] 26.3% | [5] -1.45% | [6] 12.8%

Nc1ccccc1N=Cc1c(O)c2ccccc2oc1=O
inactive: [1] -8.55% | [2] -11% | [3] 2.7% | [4] 4.05% | [5] 4.25% | [6] 8.2%

Nc1ccc(OCC(O)N2C(=O)c3ccccc3C2=O)cc1 (stereo unspecified)
inactive: [1] -46.2% | [2] -39.5% | [3] -32.9% | [4] 14.4% | [5] 29.9% | [6] -17.9%

Cc1ccccc1-n1c(=O)sc2c(=O)n(-c3ccccc3)c(=S)[nH]c21
inactive: [1] -11.2% | [2] -23.4% | [3] 6.9% | [4] 6.2% | [5] 0.6% | [6] -18.9%

CCOC(=O)C1(C(=O)OCC)OC(=O)NC2=C1CCCC2
inactive: [1] -13.3% | [2] -29.1% | [3] -8.6% | [4] -15.7% | [5] -1.95% | [6] -23.9%

COC(=O)c1c2c(cc3c1CC1(C3)Cc3cc4c(c(C(=O)OC)c3C1)CCC4)CCC2
inactive: [1] 3.25% | [2] -35.6% | [3] -3.65% | [4] -0.8% | [5] -7.85% | [6] 10.3%

C#CC(CC(C)CC(C)(C)C)N(C)C (stereo unspecified)
inactive: [1] 39% | [2] 22.8% | [3] 16.2% | [4] 17.8% | [5] 3.8% | [6] 31.3%

NC(=O)C1C2C=CC(O2)C1C(=O)O (stereo unspecified)
inactive: [1] -26.6% | [2] -12.9% | [3] -10.3% | [4] -23.6% | [5] -1.9% | [6] 5.4%

CCOC(=O)C(C)(Cc1cccc2ccccc12)C(=O)OCC
inactive: [1] -33.6% | [2] -19.3% | [3] 5.1% | [4] -54.2% | [5] 29.8% | [6] -24.9%

Nc1ccccc1NC(=O)c1nc2ccccc2[nH]1
inactive: [1] 1.55% | [2] 15.2% | [3] 19.6% | [4] 6% | [5] 7.8% | [6] 4.5%

O=c1oc(Cl)cc2oc(=O)n(-c3ccccc3)c(=O)c12
inactive: [1] 10.8% | [2] 7% | [3] 18.8% | [4] -3.15% | [5] -9.25% | [6] 9.45%

C=C1C(=O)OC2/C=C(\C)CC(O)/C=C(/CO)CC(OC(=O)/C(C)=C/C)C12 (stereo unspecified)
inactive: [1] -4.5% | [2] -33.6% | [3] -6.55% | [4] -1.9% | [5] -1.65% | [6] -58.5%

CC(=O)N1CC/C(=C\c2ccccc2)C1=O
inactive: [1] -10.1% | [2] -7.25% | [3] -12.5% | [4] -6.85% | [5] 0.25% | [6] -3.2%

C=CC[n+]1cccc(Oc2ccc([N+](=O)[O-])cc2[N+](=O)[O-])c1
inactive: [2] 12.4% | [3] 63.5% | [4] 31.3% | [5] 18.1% | [6] 54.7%
active: [1] 73.7%

Cc1cccc(NC(=O)COc2ccc(Cl)cc2)c1C
inactive: [1] 12.4% | [2] 8.6% | [3] 5.1% | [4] -15.2% | [5] 13.1% | [6] -4.7%

C=C1C(=O)C[C@H]2[C@H]3CC[C@H](C(=O)O)[C@]12CC3(C)C
active: [1] 90.8% | [2] 93.8% | [3] 93.8% | [4] 87.7% | [5] 92.2% | [6] 92.1%

COc1ccc2ccc3[nH]c4c(C)cnc(NCCCN(C)C)c4c3c2c1
inactive: [1] 34.8% | [2] 43.2% | [3] 55.9% | [4] 18.9% | [5] 45.9% | [6] 29.1%

C=C1C(C2(C)C=CC(=O)OC3(C)COC(=O)CC32)C(OC=O)C(OC(=O)C(O)C(C)CC)C2(C)C(c3ccoc3)CC(OC(C)=O)C12O (stereo unspecified)
inactive: [1] 7.9% | [2] -5.2% | [3] -4.65% | [4] -0.45% | [5] 16.3% | [6] -21.4%

O=c1/c(=C/c2ccccc2[N+](=O)[O-])sc2nnc(-c3cccnc3)n12
inactive: [1] 11.7% | [2] 6.45% | [3] 12.8% | [4] 21.1% | [5] 11.8% | [6] 1.4%

O=C1C2=C(Nc3ccccc3N2)OC1c1ccc2c(c1)OCO2 (stereo unspecified)
inactive: [1] 4.15% | [2] -9.95% | [3] -20.1% | [4] -7.9% | [5] -29.4% | [6] -0.1%

O=C(OCCCl)Oc1c(Cl)cc([N+](=O)[O-])cc1[N+](=O)[O-]
active: [1] 99.6% | [2] 99.8% | [3] 99.7% | [4] 99% | [5] 99.2% | [6] 99.5%

CCOC1([N+](=O)[O-])c2ccccc2-c2nc3ccccc3cc21 (stereo unspecified)
active: [1] 96.8% | [2] 75.5% | [3] 74% | [5] 78.8% | [6] 92.4%
inactive: [4] 63.7%

CCOC(=O)C(OC(C)=O)(C(=O)OCC)C(O)c1cccnc1 (stereo unspecified)
inactive: [1] 15.1% | [2] -2.25% | [3] 16.3% | [4] -37.5% | [5] 8% | [6] -1.05%

Cc1c(C(=O)O)[nH]c(=O)[nH]c1=O
inactive: [1] 9.1% | [2] -20.4% | [3] 2.2% | [4] 11.5% | [5] -0.35% | [6] -12.1%

CCOC(=O)[C@H]1CS[C@]2(c3ccco3)CC(=O)N12
inactive: [1] 14.4% | [2] 8.1% | [3] -12.6% | [4] -36.2% | [5] 1.6% | [6] 44.1%

CCCCOC(=O)c1ccccc1OC
inactive: [1] -16.1% | [2] 7.2% | [3] -2.3% | [4] 16.9% | [5] 12.1% | [6] -6.9%

N/N=C(/Cc1nc2ccc(C(=O)c3ccccc3)cc2[nH]c1=O)C(=O)Nc1ccc([N+](=O)[O-])cc1[N+](=O)[O-]
inactive: [1] 23.4% | [2] 13.2% | [3] -3.6% | [4] -47.8% | [5] 5.2% | [6] 15.6%

Nc1ncnc(N)c1NC(=O)c1cccc(F)c1
inactive: [1] 0.15% | [2] -1.3% | [3] -3.7% | [4] -39.2% | [5] -8.35% | [6] 1.5%

CCCC(F)C(=O)OCC (stereo unspecified)
inactive: [1] 11.5% | [2] -6.35% | [3] 5.4% | [4] -9.35% | [5] 10% | [6] 0.3%

CC(C)C(=NNC(N)=O)C(C)C
inactive: [1] 2.1% | [2] 2.2% | [3] -1.35% | [4] -3.7% | [5] -6.95% | [6] -8.4%

CC(=O)CC(=O)C1CCC(C(=O)CC(C)=O)CC1 (stereo unspecified)
inactive: [1] -3.7% | [2] 6.2% | [3] 0.65% | [4] -28.1% | [5] -0.7% | [6] -13.2%

CCCCCOc1ccc2ccccc2c1
inactive: [1] -23.5% | [2] -27.8% | [3] -18.6% | [4] -20.9% | [5] 10.2% | [6] 7.15%

O=C(O)Cc1ccccc1Cl
inactive: [1] 24.4% | [2] 32.1% | [3] 6.55% | [4] -23.9% | [5] 14.8% | [6] 17.9%

c1ccc(C(C2=Nc3cccc4cccc(c34)N2)c2ccccc2)cc1
inactive: [1] -36.6% | [2] -18.4% | [3] -50.7% | [4] 11.1% | [5] -9.75% | [6] -22.8%

CC(=O)OCC(OC(C)=O)C(OC(C)=O)C(C=NN(C(C)=O)S(=O)(=O)c1ccc(/C=C2\NC(=O)NC2=O)cc1)OC(C)=O (stereo unspecified)
inactive: [1] -4.6% | [2] -30.9% | [3] -17.9% | [4] 14% | [5] -17.8% | [6] -7.15%

CCOC(=O)c1c(C)[nH]c(=S)c(C#N)c1-c1ccco1
inactive: [1] 17.7% | [2] 6.15% | [3] 10.8% | [4] 4.4% | [5] -3.35% | [6] 28%

O=C(c1cccc(C(F)(F)F)c1)c1ccccc1Cc1ccccc1
inactive: [1] 3.85% | [2] 13.9% | [3] 12.2% | [4] -28.1% | [5] 14.2% | [6] 42%
